Screening data (PubChem BioAssay)
Shown are actives, neighbours in structure and some others; about 3.1% of the full set was active somewhere.
DENV2 CPE = DENV2-induced cell death inhibition; actives 1.7% (n = 350,000); DENV2-infected cells, cytopathic effect rescue, plate reader; CPE inhibition, % at 9.99 µM; in the data active = CPE inhibition above about 20%, passing the limit was not always enough; tested in BHK-21 cells;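 note: 0% = median of neutral control wells and 100% = median of positive control wells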
AF4-AF9 inh = inhibitors of human MLL-AF4/AF9 interaction. AID 651704. AlphaScreen, biotin-AF4 peptide binding to FLAG-AF9. P42568. inhibition, % at 10 µM. actives 0.47% (n = 350,000);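 active = every replicate reaching a set inhibition limit, whatever the replicate mean, cut at about 25% in these data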;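 note: 0% = plate neutral control median and 100% = total signal loss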
RAD52 inh = inhibitors of human RAD52 DNA annealing; P43351; recombinant RAD52 DNA annealing, FRET fluorescence; inhibition, % at 18.7 µM; actives 0.46% (n = 360,000); AID 651710;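 active = every replicate showing at least 50% inhibition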
INS-1E GSIS act = primary screen for activators of insulin secretion dependent on glucose, INS-1E cells, GLuc reporter luminescence; INS-1E GLuc reporter insulin secretion, 2-3 h; actives 0.61% (n = 370,000); activation, % at 16.6 µM;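 active = lowest replicate activation of at least 40%, so every replicate reaches that level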;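 note: 0% = median of neutral control wells and 100% = median of IBMX positive control wells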
dFosB act = activators of mouse delta FosB homodimer; purified delta FosB, TAMRA-CDK5 oligo fluorescence polarization; percent of positive-control signal above neutral wells; activation, % at 25 µM; actives 0.99% (n = 340,000);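 active = mean activation above about 17%, with every replicate also reaching it, limit read from the data, passing the limit was not always enough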
RAD54 branch = blocks human RAD54 Holliday junction branch migration; Q92698; FAM/BHQ fluorescence; inhibition, % at 10.4 µM; actives 0.14% (n = 360,000); AID 602329;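 active = mean normalized replicate activity at least 40 and at least half of replicates scoring 40 or more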;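 note: 0% = median of neutral control wells and 100% = median of positive control wells; inhibitors cause a drop in the FAM fluorescence signal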
Target sequence (Q92698 whole entry, looked up): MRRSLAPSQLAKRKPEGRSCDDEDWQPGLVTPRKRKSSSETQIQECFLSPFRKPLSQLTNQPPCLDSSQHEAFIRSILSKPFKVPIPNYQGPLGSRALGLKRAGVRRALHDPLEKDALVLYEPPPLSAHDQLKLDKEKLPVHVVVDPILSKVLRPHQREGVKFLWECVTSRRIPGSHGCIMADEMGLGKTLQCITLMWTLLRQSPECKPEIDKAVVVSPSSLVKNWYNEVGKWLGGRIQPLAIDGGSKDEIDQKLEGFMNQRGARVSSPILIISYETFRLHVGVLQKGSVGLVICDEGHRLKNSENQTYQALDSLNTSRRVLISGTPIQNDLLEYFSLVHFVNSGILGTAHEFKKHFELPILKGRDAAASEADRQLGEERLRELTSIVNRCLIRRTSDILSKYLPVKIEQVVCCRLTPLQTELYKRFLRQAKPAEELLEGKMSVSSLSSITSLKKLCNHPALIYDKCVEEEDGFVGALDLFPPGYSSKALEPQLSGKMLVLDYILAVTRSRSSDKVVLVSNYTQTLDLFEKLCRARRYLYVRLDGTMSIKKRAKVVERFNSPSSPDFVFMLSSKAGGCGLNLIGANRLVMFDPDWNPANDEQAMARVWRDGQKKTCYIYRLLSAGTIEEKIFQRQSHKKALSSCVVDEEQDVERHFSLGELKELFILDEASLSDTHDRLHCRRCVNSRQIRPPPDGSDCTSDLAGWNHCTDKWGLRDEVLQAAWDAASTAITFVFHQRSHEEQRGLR
Numbers without * were called inactive; i = inactive; ? = inconclusive; . = no result shown; ! = not active in a repeat.

SMILES	DENV2 CPE	AF4-AF9 inh	RAD52 inh	INS-1E GSIS act	dFosB act	RAD54 branch
C[C@H](CO)N1C[C@H](C)[C@H](CN(C)Cc2ccncc2)Oc2ncc(Br)cc2C1=O	85*!	3	-12	17	.	10
CO[C@H]1CN(C)C(=O)c2cc(NC(=O)c3ccc(-c4ccccc4)cc3)ccc2OC[C@H](C)NC[C@@H]1C	23*	4	28	5	.	6
O=C(O)CN1C(=O)/C(=C/c2ccc(N3CCCCC3)o2)SC1=S	7	0	i	-3	86*	.
Cc1noc(C)c1S(=O)(=O)Nc1ccc2c(c1)C(=O)N([C@H](C)CO)C[C@H](C)[C@H](CN(C)Cc1ccc(C(=O)O)cc1)OCCCC[C@@H](C)O2	50*	-11	16	9	.	2
O=C(C[C@H]1CC[C@H](NS(=O)(=O)c2ccccc2)[C@@H](CO)O1)NCc1ccc(Cl)c(Cl)c1	?	-2	7	1	.	-5
C[C@@H]1CN([C@H](C)CO)C(=O)c2cc(NC(=O)Cn3cnnn3)ccc2O[C@@H]1CN(C)S(=O)(=O)c1cccs1	10	-1	-4	7	.	6
CCc1cnc(N2[C@H](CO)[C@H](c3ccc(C4=CCCCC4)cc3)[C@@H]2C#N)s1	29*	0	-5	7	.	-2
COCC(=O)N1C[C@@H](C)[C@@H](OC)CN(C)C(=O)c2cc(NC(=O)c3ccc(OC)cc3)ccc2OC[C@H]1C	34*	3	5	-2	.	13
CN(C(=O)CSc1nncn1-c1ccccc1)C1CCS(=O)(=O)C1 (stereo not drawn)	3	7	10	23	1	-5
O=C(C1CCCCC1)N1C[C@H](O)[C@@H](n2cc(C3CC3)nn2)C[C@@H]1c1ccccc1	86*	-5	-12	1	.	3
CC(Oc1ccccc1Cl)C(=O)N1CCOCC1 (stereo not drawn)	107*	5	-7	39	6	.
CCNC(=O)OCCC12CC3CC(CC(C3)C1)C2	.	.	.	-7	-2	.
COc1cccc(NC(=O)Nc2ccncc2)c1	.	.	.	21	-3	.
N#C[C@@H]1[C@H](c2ccc(C3=CCCCC3)cc2)[C@H](CO)N1C(=O)C1CCOCC1	30*	2	-16	1	.	6
COc1ccc(-c2nnc3ccc(SCC(N)=O)nn23)cc1OC	.	.	.	26	-4	2
O=C(N[C@H]1CC[C@@H](CC(=O)N2CCCCC2)O[C@@H]1CO)c1cccc(F)c1	-5	-2	0	10	.	-6
C=CCCN(CC#C[C@H]1Oc2ccccc2S(=O)(=O)N2CCC[C@@H]12)S(=O)(=O)c1ccc(C)cc1	-8	-4	-1	.	.	-7
COc1ccc2c3c(n(C)c2c1)[C@H](CO)NCC31CCN(Cc2ccccc2F)CC1	31*	13	.	1	.	.
C[C@H]1CN([C@@H](C)CO)C(=O)c2cccc(NC(=O)C3CC3)c2O[C@@H]1CN(C)C(=O)NC1CCCCC1	54*	-3	9	10	.	7
CCC(=O)N1CC2(C1)[C@H](c1ccc(-c3ccc(F)cc3)cc1)[C@H](CO)N2S(C)(=O)=O	12	2	-15	-8	.	.
N=c1n(CCN2CCCCC2)c2ccccc2n1CC(O)COc1ccccc1 (stereo not drawn)	.	.	.	42*	-6	.
Nc1nnc(SCC(=O)Nc2cccc(Cl)c2)s1	50*	-2	-13	2	2	.
CCOC(=O)CN(Cc1sccc1C)C(=O)Nc1ccc(OC)cc1OC	.	.	.	42*	6	.
O=C(N[C@H]1CC[C@H](CCNS(=O)(=O)Cc2ccccc2)O[C@@H]1CO)c1ccccc1F	0	-3	-1	-7	.	7
COc1ccc2c3c([nH]c2c1)[C@H](CO)N(C(C)=O)CC31CN(Cc2cc(-c3ccccc3)on2)C1	4	26*	-15	4	.	.
SMILES	DENV2 CPE	AF4-AF9 inh	RAD52 inh	INS-1E GSIS act	dFosB act	RAD54 branch
O=C1c2ccccc2NC(c2ccc(-c3ccccc3F)o2)N1O (stereo not drawn)	25*	0	-228	2	0	-10
O=C(C[C@H]1CC[C@H]2[C@@H](COC[C@@H](O)CN2C(=O)c2ccc3c(c2)OCO3)O1)NCCN1CCCC1	27*	-2	-9	15	.	.
O=C1c2ccccc2-c2c1cccc2C(=O)N1CCN(C(=O)c2ccco2)CC1	.	.	.	.	-5	11
O=C(C[C@H]1CC[C@H]2[C@@H](COC[C@@H](O)CN2S(=O)(=O)c2ccccc2F)O1)NCc1ccccc1Cl	-10	-1	-7	9	.	1
COc1ccc2c3c([nH]c2c1)[C@H](CO)N(S(C)(=O)=O)CC31CCN(Cc2ccccc2)CC1	-13	0	.	10	.	.
O=C(CCS(=O)(=O)c1cccs1)Nc1ccc(C(=O)NCc2ccccc2)cc1	.	.	.	.	-5	3
C[C@H](CO)N1C[C@H](C)[C@@H](CN(C)Cc2ccc3c(c2)OCO3)OCCCC[C@H](C)Oc2ccc(NC(=O)C3CCCCC3)cc2C1=O	-4	-2	-3	-14	.	2
CCS(=O)(=O)N1CCCCN2[C@H](CO)[C@H](c3ccc(-c4ccc(C#N)cc4)cc3)[C@H]2C1	55*	4	-74	3	.	6
C[C@H](CO)N1C[C@H](C)[C@@H](CN(C)Cc2ccc3c(c2)OCO3)Oc2ccc(NS(=O)(=O)c3cn(C)cn3)cc2CC1=O	45*	.	.	17	.	-3
Cn1cnc(S(=O)(=O)N2C[C@H](O)COC[C@H]3O[C@H](CC(=O)NC4CCCC4)CC[C@@H]32)c1	20	-1	6	-7	.	8
Cc1ccc(SC(C)C(=O)NC(N)=O)c(C)c1 (stereo not drawn)	2	-2	-8	41*	-2	.
CCCCn1c(N)c(N(CC)C(=O)c2cc(C)cc(C)c2)c(=O)[nH]c1=O	35*	0	-11	5	1	-1
C[C@@H]1CN([C@H](C)CO)S(=O)(=O)c2ccc(-c3ccc(F)cc3)cc2O[C@H]1CN(C)C(=O)C1CCC1	.	.	.	-24	.	.
COc1cc(/C=N/NC(=O)c2cc(-c3ccco3)nc3ccccc23)cc(OC)c1O	31*	-1	-2	13	-1	.
C[C@H](CO)N1C[C@H](C)[C@H](CN(C)Cc2ccccc2)OCCCC[C@H](C)Oc2ccc(NC(=O)Nc3cccc4ccccc34)cc2C1=O	-25	1	-16	9	.	2
